# Out of some 5,500 compounds screened, about 2,000 (36%) were called active. Another 18% or so got no clear call; they are omitted. The list shows a part of the results. Unmarked numbers belong to inactive results. No stated cut-off is given here; in the data, active means normalized growth mostly below about 0.91 (no sharp cut-off); inconclusive means no clear call, values can overlap the other calls; inactive means mostly above about 0.92.
# Assay: chemical genetic growth profiling, strain panel (AID 1159580);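 further: tested at 20 µM; growth read once vehicle control cultures reached saturation at 30 °C; 1 = growth at the plate median or of vehicle wells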
# Details: growth OD
# [1] = S. cerevisiae deletion strains, locus YAL013W, strain DEP1, stronger effect = lower value
# [2] = S. cerevisiae deletion strains, locus YBR229C, strain ROT2, stronger effect = lower value
# [3] = S. cerevisiae deletion strains, locus YDL101C, strain DUN1, stronger effect = lower value
# [4] = S. cerevisiae deletion strains, locus YDR150W, strain NUM1, stronger effect = lower value
# [5] = S. cerevisiae deletion strains, locus YEL061C, strain CIN8, stronger effect = lower value
# [6] = S. cerevisiae deletion strains, locus YGR078C, strain PAC10, stronger effect = lower value
# [7] = S. cerevisiae deletion strains, locus YGR229C, strain SMI1, stronger effect = lower value
# [8] = S. cerevisiae deletion strains, locus YHR030C, strain SLT2, stronger effect = lower value
# [9] = S. cerevisiae deletion strains, locus YHR087W, strain rtc3, stronger effect = lower value
# [10] = S. cerevisiae deletion strains, locus YJR043C, strain POL32, stronger effect = lower value
# [11] = S. cerevisiae deletion strains, locus YJR075W, strain HOC1, stronger effect = lower value
# [12] = S. cerevisiae deletion strains, locus YKL190W, strain CNB1, stronger effect = lower value
# [13] = S. cerevisiae deletion strains, locus YLR039C, strain RIC1, stronger effect = lower value
# [14] = S. cerevisiae deletion strains, locus YLR058C, strain SHM2 (second series), stronger effect = lower value
# [15] = S. cerevisiae deletion strains, locus YLR085C, strain ARP6, stronger effect = lower value
# [16] = S. cerevisiae deletion strains, locus YLR262C, strain YPT6, stronger effect = lower value
# [17] = S. cerevisiae deletion strains, locus YML094W, strain GIM5, stronger effect = lower value
# [18] = S. cerevisiae deletion strains, locus YMR219W, strain ESC1, stronger effect = lower value
# [19] = S. cerevisiae deletion strains, locus YMR263W, strain SAP30, stronger effect = lower value
# [20] = S. cerevisiae deletion strains, locus YNL128W, strain TEP1, stronger effect = lower value
# [21] = S. cerevisiae deletion strains, locus YNL153C, strain GIM3, stronger effect = lower value
# [22] = S. cerevisiae deletion strains, locus YNL298W, strain CLA4 (second series), stronger effect = lower value
# [23] = S. cerevisiae deletion strains, locus YNL322C, strain KRE1, stronger effect = lower value
# [24] = S. cerevisiae deletion strains, locus YNR030W, strain Alg12, stronger effect = lower value
# [25] = S. cerevisiae deletion strains, locus YPL055C, strain LGE1, stronger effect = lower value
# [26] = S. cerevisiae deletion strains, locus YPL241C, strain CIN2, stronger effect = lower value
# [27] = S. cerevisiae deletion strains, locus YPR135W, strain CTF4, stronger effect = lower value
# [28] = S. cerevisiae strains, strain wild type, stronger effect = lower value
# [29] = S. cerevisiae deletion strains, locus YCL061C, strain MRC1, stronger effect = lower value
smiles,measurement,setting,value
NC(=S)Nc1cc(Cl)ccc1Cl,normalized growth,[1],0.99
same,normalized growth,[2],0.976
same,normalized growth,[3],0.975
same,normalized growth,[4],0.906
same,normalized growth,[5],0.961
same,normalized growth,[6],0.975
same,normalized growth,[7],1
same,normalized growth,[8],0.888
same,normalized growth,[9],0.953
same,normalized growth,[10],0.997
same,normalized growth,[11],0.997
same,normalized growth,[12],0.999
same,normalized growth,[13],0.947
same,normalized growth,[14],0.981
same,normalized growth,[15],0.919
same,normalized growth,[16],0.979
same,normalized growth,[17],0.915
same,normalized growth,[18],1
same,normalized growth,[19],0.969
same,normalized growth,[20],0.993
same,normalized growth,[21],1
same,normalized growth,[22],0.944
same,normalized growth,[23],0.987
same,normalized growth,[24],0.988
same,normalized growth,[25],0.835
same,normalized growth,[26],0.988
same,normalized growth,[27],0.84
same,normalized growth,[28],0.99
CN(NC(=S)Nc1cc(Cl)ccc1Cl)c1ccc(C(F)(F)F)cc1[N+](=O)[O-],normalized growth,"S. cerevisiae deletion strains, locus YAR019C, strain CDC15, stronger effect = lower value",0.972
same,normalized growth,"S. cerevisiae deletion strains, locus YBL105C, strain PKC1, stronger effect = lower value",0.972
same,normalized growth,"S. cerevisiae deletion strains, locus YBR135W, strain CKS1, stronger effect = lower value",0.982
same,normalized growth,"S. cerevisiae deletion strains, locus YBR136W, strain MEC1, stronger effect = lower value",0.97
same,normalized growth,"S. cerevisiae deletion strains, locus YBR160W, strain CDC28, stronger effect = lower value",0.979
same,normalized growth,"S. cerevisiae deletion strains, locus YDL017W, strain CDC7, stronger effect = lower value",0.972
same,normalized growth,"S. cerevisiae deletion strains, locus YDL028C, strain MPS1, stronger effect = lower value",0.985
same,normalized growth,[3],0.969
same,normalized growth,"S. cerevisiae deletion strains, locus YDL108W, strain KIN28, stronger effect = lower value",0.969
same,normalized growth,"S. cerevisiae deletion strains, locus YDL132W, strain cdc53, stronger effect = lower value",0.97
same,normalized growth,"S. cerevisiae deletion strains, locus YDL214C, strain PRR2, stronger effect = lower value",0.946
same,normalized growth,"S. cerevisiae deletion strains, locus YDR052C, strain DBF4, stronger effect = lower value",0.965
same,normalized growth,"S. cerevisiae deletion strains, locus YDR054C, strain cdc34, stronger effect = lower value",0.97
same,normalized growth,"S. cerevisiae deletion strains, locus YDR226W, strain ADK1, stronger effect = lower value",0.984
same,normalized growth,"S. cerevisiae deletion strains, locus YDR477W, strain SNF1, stronger effect = lower value",0.964
same,normalized growth,"S. cerevisiae deletion strains, locus YER123W, strain YCK3, stronger effect = lower value",0.893
same,normalized growth,"S. cerevisiae deletion strains, locus YER133W, strain GLC7, stronger effect = lower value",0.949
same,normalized growth,"S. cerevisiae deletion strains, locus YFL009W, strain cdc4, stronger effect = lower value",0.977
same,normalized growth,"S. cerevisiae deletion strains, locus YFL029C, strain CAK1, stronger effect = lower value",0.979
same,normalized growth,"S. cerevisiae deletion strains, locus YFR003C, strain YPI1, stronger effect = lower value",0.973
same,normalized growth,"S. cerevisiae deletion strains, locus YFR019W, strain FAB1, stronger effect = lower value",0.977
same,normalized growth,"S. cerevisiae deletion strains, locus YFR028C, strain CDC14, stronger effect = lower value",0.978
same,normalized growth,"S. cerevisiae deletion strains, locus YGR040W, strain KSS1, stronger effect = lower value",0.96
same,normalized growth,"S. cerevisiae deletion strains, locus YGR052W, strain FMP48, stronger effect = lower value",0.96
same,normalized growth,"S. cerevisiae deletion strains, locus YGR092W, strain DBF2, stronger effect = lower value",0.825
same,normalized growth,[8],0.711 (active)
same,normalized growth,"S. cerevisiae deletion strains, locus YHR079C, strain IRE1, stronger effect = lower value",0.785
same,normalized growth,"S. cerevisiae deletion strains, locus YHR082C, strain KSP1, stronger effect = lower value",1.03
same,normalized growth,"S. cerevisiae deletion strains, locus YHR205W, strain SCH9, stronger effect = lower value",0.886
same,normalized growth,"S. cerevisiae deletion strains, locus YIL147C, strain SLN1, stronger effect = lower value",0.971
same,normalized growth,"S. cerevisiae deletion strains, locus YJL095W, strain BCK1, stronger effect = lower value",0.885
same,normalized growth,"S. cerevisiae deletion strains, locus YJL128C, strain PBS2, stronger effect = lower value",0.929
same,normalized growth,"S. cerevisiae deletion strains, locus YJL157C, strain FAR1, stronger effect = lower value",0.915
same,normalized growth,"S. cerevisiae deletion strains, locus YJR016C, strain ILV3, stronger effect = lower value",0.971
same,normalized growth,"S. cerevisiae deletion strains, locus YJR066W, strain TOR1 (second series), stronger effect = lower value",0.915
same,normalized growth,"S. cerevisiae deletion strains, locus YJR066W, strain TOR1, stronger effect = lower value",0.973
same,normalized growth,"S. cerevisiae deletion strains, locus YKL048C, strain ELM1, stronger effect = lower value",0.938
same,normalized growth,"S. cerevisiae deletion strains, locus YKL067W, strain YNK1, stronger effect = lower value",0.953
same,normalized growth,"S. cerevisiae deletion strains, locus YKL101W, strain HSL1, stronger effect = lower value",0.964
same,normalized growth,"S. cerevisiae deletion strains, locus YKL193C, strain SDS22, stronger effect = lower value",0.952
same,normalized growth,"S. cerevisiae deletion strains, locus YKL203C, strain TOR2, stronger effect = lower value",0.99
same,normalized growth,"S. cerevisiae deletion strains, locus YLR113W, strain HOG1, stronger effect = lower value",0.74 (active)
same,normalized growth,"S. cerevisiae deletion strains, locus YLR133W, strain CKI1, stronger effect = lower value",0.929
same,normalized growth,"S. cerevisiae deletion strains, locus YLR403W, strain SFP1, stronger effect = lower value",0.929
same,normalized growth,"S. cerevisiae deletion strains, locus YML070W, strain DAK1, stronger effect = lower value",0.922
same,normalized growth,"S. cerevisiae deletion strains, locus YMR001C, strain CDC5, stronger effect = lower value",0.971
same,normalized growth,"S. cerevisiae deletion strains, locus YMR205C, strain PFK2 (second series), stronger effect = lower value",0.967
same,normalized growth,"S. cerevisiae deletion strains, locus YMR277W, strain FCP1, stronger effect = lower value",0.972
same,normalized growth,"S. cerevisiae deletion strains, locus YNL006W, strain LST8, stronger effect = lower value",0.974
same,normalized growth,"S. cerevisiae deletion strains, locus YNL020C, strain ARK1, stronger effect = lower value",0.897
same,normalized growth,"S. cerevisiae deletion strains, locus YNL161W, strain CBK1, stronger effect = lower value",0.977
same,normalized growth,"S. cerevisiae deletion strains, locus YNL183C, strain NPR1, stronger effect = lower value",0.972
same,normalized growth,"S. cerevisiae deletion strains, locus YNL207W, strain RIO2, stronger effect = lower value",0.976
same,normalized growth,"S. cerevisiae deletion strains, locus YNL222W, strain SSU72, stronger effect = lower value",0.982
same,normalized growth,"S. cerevisiae deletion strains, locus YNL307C, strain MCK1 (second series), stronger effect = lower value",0.932
same,normalized growth,"S. cerevisiae deletion strains, locus YOL078W, strain AVO1, stronger effect = lower value",0.974
same,normalized growth,"S. cerevisiae deletion strains, locus YOL136C, strain PFK27, stronger effect = lower value",0.903
same,normalized growth,"S. cerevisiae deletion strains, locus YOR061W, strain CKA2, stronger effect = lower value",0.907
same,normalized growth,"S. cerevisiae deletion strains, locus YOR119C, strain RIO1, stronger effect = lower value",1.04
same,normalized growth,"S. cerevisiae deletion strains, locus YOR231W, strain MKK1, stronger effect = lower value",0.847
same,normalized growth,"S. cerevisiae deletion strains, locus YOR329C, strain SCD5, stronger effect = lower value",0.97
same,normalized growth,"S. cerevisiae deletion strains, locus YPL031C, strain PHO85, stronger effect = lower value",0.937
same,normalized growth,"S. cerevisiae deletion strains, locus YPL153C, strain RAD53, stronger effect = lower value",0.942
same,normalized growth,"S. cerevisiae deletion strains, locus YPL204W, strain HRR25, stronger effect = lower value",0.911
same,normalized growth,"S. cerevisiae deletion strains, locus YPL209C, strain IPL1, stronger effect = lower value",0.977
same,normalized growth,"S. cerevisiae deletion strains, locus YPL256C, strain CLN2, stronger effect = lower value",0.762 (active)
same,normalized growth,"S. cerevisiae deletion strains, locus YPR025C, strain CCL1, stronger effect = lower value",0.981
same,normalized growth,"S. cerevisiae deletion strains, locus YPR106W, strain ISR1, stronger effect = lower value",0.981
same,normalized growth,"S. cerevisiae deletion strains, locus YPR111W, strain DBF20, stronger effect = lower value",0.959
same,normalized growth,"S. cerevisiae deletion strains, strain NNK1, stronger effect = lower value",0.951
same,normalized growth,"S. cerevisiae deletion strains, strain TSCII, stronger effect = lower value",0.968
NNC(=S)Nc1cc(C(F)(F)F)ccc1Cl,normalized growth,[1],0.926 (active)
same,normalized growth,[2],0.87 (active)
same,normalized growth,[29],0.828 (active)
same,normalized growth,[3],0.875 (active)
same,normalized growth,"S. cerevisiae deletion strains, locus YDL134C, strain PPH21, stronger effect = lower value",0.86 (active)
same,normalized growth,[4],0.872
same,normalized growth,[5],0.807 (active)
same,normalized growth,[6],0.848 (active)
same,normalized growth,[7],0.997
same,normalized growth,[8],0.324 (active)
same,normalized growth,[9],0.938
same,normalized growth,[10],0.88 (active)
same,normalized growth,[11],0.92
same,normalized growth,[12],0.64 (active)
same,normalized growth,[13],0.711 (active)
same,normalized growth,[14],0.977
same,normalized growth,[15],0.298 (active)
same,normalized growth,[16],0.804 (active)
same,normalized growth,[17],0.81 (active)
same,normalized growth,[18],0.978
same,normalized growth,[19],0.914
same,normalized growth,[20],0.858 (active)
same,normalized growth,[21],0.899 (active)
same,normalized growth,[22],0.408 (active)
same,normalized growth,[23],0.993
same,normalized growth,[24],0.525 (active)
same,normalized growth,[25],0.786 (active)
same,normalized growth,[26],0.664 (active)
same,normalized growth,[27],0.373 (active)
NNC(=S)Nc1ccc(C(F)(F)F)cc1,normalized growth,[1],0.918 (active)
same,normalized growth,[2],0.895 (active)
same,normalized growth,[29],0.872 (active)
same,normalized growth,[3],0.982
same,normalized growth,[4],0.899
same,normalized growth,[5],0.796 (active)
same,normalized growth,[6],0.867 (active)
same,normalized growth,[8],0.331 (active)
same,normalized growth,[9],0.899 (active)
same,normalized growth,[10],0.972
same,normalized growth,[11],0.961
same,normalized growth,[12],0.715 (active)
same,normalized growth,[13],0.847
same,normalized growth,[14],0.968
same,normalized growth,[15],0.254 (active)
same,normalized growth,[16],0.962
same,normalized growth,[17],0.703 (active)
same,normalized growth,[18],0.985
same,normalized growth,[19],0.937
same,normalized growth,[21],0.912 (active)
same,normalized growth,[22],0.378 (active)
same,normalized growth,[23],0.999
same,normalized growth,[24],0.522 (active)
same,normalized growth,[25],0.735 (active)
same,normalized growth,[26],0.661 (active)
same,normalized growth,[27],0.513 (active)
same,normalized growth,[28],0.756 (active)
